# Assay results: PubChem BioAssay (NCI)
# This is part of a sample that, as a whole, favours compounds with a hit. Of some 83,000 tested, about 20% had one in any assay.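 Percent growth is the endpoint: 0 to 100 indicates growth inhibition (40 means 60% inhibition), 0 means no net growth, and negative values indicate cell death.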 Unmarked numbers belong to inactive results. Calls of active or inactive are those of the source. The calls were made as follows: active = growth percent below 10; inactive = the rest.
# Tests used:
# Experiment in all cases: NCI-60 one-dose screen, 48 h (100 = growth as untreated, 0 = no growth, -100 = all killed)
# [1] = system: SK-MEL-2 melanoma; settings: 10 µM unless noted
# [2] = system: EKVX NSCLC; settings: 10 µM unless noted
# [3] = system: SN12C renal; settings: 10 µM unless noted
# [4] = system: UO-31 renal; settings: 10 µM unless noted
# [5] = system: TK-10 renal; settings: 10 µM unless noted
# [6] = system: ACHN renal; settings: 10 µM unless noted
# [7] = system: CAKI-1 renal; settings: 10 µM unless noted
# [8] = system: HL-60(TB) leukemia; settings: 10 µM unless noted
# [9] = system: CCRF-CEM leukemia; settings: 10 µM unless noted
# [10] = system: MOLT-4 leukemia; settings: 10 µM unless noted
# [11] = system: SR leukemia; settings: 10 µM unless noted
# [12] = system: RPMI-8226 leukemia; settings: 10 µM unless noted
# [13] = system: OVCAR-8 ovarian; settings: 10 µM unless noted
# [14] = system: OVCAR-5 ovarian; settings: 10 µM unless noted
# [15] = system: OVCAR-4 ovarian; settings: 10 µM unless noted
# [16] = system: SK-OV-3 ovarian; settings: 10 µM unless noted
# [17] = system: IGROV1 ovarian; settings: 10 µM unless noted
# [18] = system: OVCAR-3 ovarian; settings: 10 µM unless noted
# [19] = system: HS 578T breast; settings: 10 µM unless noted
# [20] = system: A498 renal; settings: 10 µM
SMILES,growth [1],growth [2],growth [3],growth [4],growth [5],growth [6],growth [7],growth [8],growth [9],growth [10],growth [11],growth [12],growth [13],growth [14],growth [15],growth [16],growth [17],growth [18],growth [19],growth [20] [%]
CC(C)OC(=O)[C@H](C)NP(=O)(Oc1ccccc1)C1CCCN(O)C1=O (some centres undefined),94.1%,93.4%,99.2%,86.2%,99.5%,79.4%,104%,94.1%,91.3%,93.7%,89.6%,101%,106%,91.7%,107%,122%,90.6%,99.4%,92%,–
Cn1cccc1C1CC(=O)N(CCC[Se]C#N)C1=O (centres undefined),-35.2% (active),-65.3% (active),-3.67% (active),-75.9% (active),-69.5% (active),-4.46% (active),-80.1% (active),-42.8% (active),13.8%,3.58% (active),21.2%,64.4%,-51.5% (active),20.4%,31.2%,-15.7% (active),-44.1% (active),-45.5% (active),-8.66% (active),–
COc1ccc(S(=O)(=O)N(Cc2ccc3c(c2)C=CC(C)(C)O3)c2ccccc2)cc1OC,97.1%,58.1%,95.9%,67.4%,102%,61.3%,61.7%,70.6%,72%,74.4%,75.9%,46.2%,79.9%,103%,70.6%,–,75.6%,74.3%,91.1%,–
Cn1cc(C=O)c2nccnc21,123%,96.9%,104%,106%,94.8%,109%,91.4%,107%,102%,101%,105%,103%,104%,120%,–,101%,122%,125%,100%,–
CCOC(=O)[C@@H](C)C[C@H](Cc1ccccc1)NC(=O)c1csc([C@@H](C[C@H](C(C)C)N(C)C(=O)[C@@H](NC(=O)[C@H]2CCCCN2C)C(C)(C)CC)OC(C)=O)n1,2.19% (active),37.4%,9.13% (active),7.43% (active),29.3%,2.48% (active),19.8%,-33.4% (active),3.47% (active),13.5%,–,–,10.6%,28%,30.4%,26.9%,14.5%,2.01% (active),-9.16% (active),–
COC(=O)[C@H](C[C@H](Cc1ccccc1)NC(=O)c1csc([C@@H](C[C@H](C(C)C)N(C)C(=O)[C@@H](NC(=O)[C@H]2CCCCN2C)C(C)C)OC(C)=O)n1)NC(=O)OCc1ccccc1,5.82% [8.5 µM] (active),54.7% [8.5 µM],9.35% [8.5 µM] (active),32.3% [8.5 µM],44.2% [8.5 µM],13.5% [8.5 µM],34.9% [8.5 µM],–,6.6% [8.5 µM] (active),16.1% [8.5 µM],-16.9% [8.5 µM] (active),-13.9% [8.5 µM] (active),22% [8.5 µM],26.1% [8.5 µM],40.4% [8.5 µM],22.9% [8.5 µM],13% [8.5 µM],-12.2% [8.5 µM] (active),15.3% [8.5 µM],–
Cc1cc(N(CCCl)CCCl)ccc1C=Nc1ccccc1-c1ccccc1,115%,101%,54.8%,59.5%,88.2%,34.4%,27.6%,48.4%,–,41.9%,30.6%,–,74%,43.1%,99.5%,98.6%,47.8%,88.3%,104%,–
Cn1cc(-c2csc(-c3cn(CCCCN4CCCCC4)c4ccccc34)n2)c2cccnc21,37.9%,69.9%,81.8%,-77.8% (active),50.2%,-96.4% (active),–,-62.3% (active),-11% (active),-55% (active),-49.5% (active),-31.1% (active),-58.8% (active),96.8%,82.3%,87.6%,70.6%,-75.2% (active),–,81
